From paper PMC11062922 (Nature Chemical Biology, 2023)
Like-named read-outs stand apart in the source and are kept apart here.

What was measured:
GAK = conditions: read-out: apparent Kd, n = 1
IKBKE = conditions: read-out: apparent Kd, n = 1

Lestaurtinib
potency estimated from few doses (GAK; compound concentrations:100 nM and 1000 nM (sheet 'Lestaurtinib' of Supplementary Table 1),run:Lestaurtinib_02566_R1,Plate:MR014): 580 nM | potency estimated from few doses (GAK; compound concentrations:100 nM and 1000 nM (sheet 'Lestaurtinib' of Supplementary Table 1),run:Lestaurtinib_02566_R3,Plate:MR014): 806 nM | potency estimated from few doses (GAK; compound concentrations:100 nM and 1000 nM (sheet 'Lestaurtinib' of Supplementary Table 1),run:Lestaurtinib_02572_R1,Plate:MR015): 486 nM | potency estimated from few doses (GAK; compound concentrations:100 nM and 1000 nM (sheet 'Lestaurtinib' of Supplementary Table 1),run:Lestaurtinib_02572_R3,Plate:MR015): 627 nM | potency estimated from few doses (GAK; compound concentrations:100 nM and 1000 nM (sheet 'Lestaurtinib' of Supplementary Table 1),run:Lestaurtinib_02577_R1,Plate:MR016): 484 nM | potency estimated from few doses (GAK; compound concentrations:100 nM and 1000 nM (sheet 'Lestaurtinib' of Supplementary Table 1),run:Lestaurtinib_02577_R3,Plate:MR016): 574 nM | potency estimated from few doses (GAK; compound concentrations:100 nM and 1000 nM (sheet 'Lestaurtinib' of Supplementary Table 1),run:Lestaurtinib_02584_R1,Plate:MR017): 641 nM | potency estimated from few doses (GAK; compound concentrations:100 nM and 1000 nM (sheet 'Lestaurtinib' of Supplementary Table 1),run:Lestaurtinib_02584_R2,Plate:MR017): 628 nM | potency estimated from few doses (GAK; compound concentrations:100 nM and 1000 nM (sheet 'Lestaurtinib' of Supplementary Table 1),run:Lestaurtinib_02601_R1,Plate:MR018): 786 nM | potency estimated from few doses (GAK; compound concentrations:100 nM and 1000 nM (sheet 'Lestaurtinib' of Supplementary Table 1),run:Lestaurtinib_02601_R2,Plate:MR018): 761 nM | potency estimated from few doses (GAK; compound concentrations:100 nM and 1000 nM (sheet 'Lestaurtinib' of Supplementary Table 1),run:Lestaurtinib_02601_R3,Plate:MR018): 56 nM | potency estimated from few doses (GAK; compound concentrations:100 nM and 1000 nM (sheet 'Lestaurtinib' of Supplementary Table 1),run:Lestaurtinib_02606_R1,Plate:MR019): 646 nM | potency estimated from few doses (GAK; compound concentrations:100 nM and 1000 nM (sheet 'Lestaurtinib' of Supplementary Table 1),run:Lestaurtinib_02606_R2,Plate:MR019): 729 nM | potency estimated from few doses (GAK; compound concentrations:100 nM and 1000 nM (sheet 'Lestaurtinib' of Supplementary Table 1),run:Lestaurtinib_02624_R1,Plate:MR020): 818 nM | potency estimated from few doses (GAK; compound concentrations:100 nM and 1000 nM (sheet 'Lestaurtinib' of Supplementary Table 1),run:Lestaurtinib_02624_R2,Plate:MR020): 627 nM | potency estimated from few doses (GAK; compound concentrations:100 nM and 1000 nM (sheet 'Lestaurtinib' of Supplementary Table 1),run:Lestaurtinib_02624_R3,Plate:MR020): 770 nM | potency estimated from few doses (GAK; compound concentrations:100 nM and 1000 nM (sheet 'Lestaurtinib' of Supplementary Table 1),run:Lestaurtinib_02724_R1,Plate:MR021): 577 nM | potency estimated from few doses (GAK; compound concentrations:100 nM and 1000 nM (sheet 'Lestaurtinib' of Supplementary Table 1),run:Lestaurtinib_02724_R2,Plate:MR021): 628 nM | potency estimated from few doses (GAK; compound concentrations:100 nM and 1000 nM (sheet 'Lestaurtinib' of Supplementary Table 1),run:Lestaurtinib_02748_R1,Plate:MR024): 455 nM | potency estimated from few doses (GAK; compound concentrations:100 nM and 1000 nM (sheet 'Lestaurtinib' of Supplementary Table 1),run:Lestaurtinib_02748_R2,Plate:MR024): 649 nM | potency estimated from few doses (GAK; compound concentrations:100 nM and 1000 nM (sheet 'Lestaurtinib' of Supplementary Table 1),run:Lestaurtinib_02748_R3,Plate:MR024): 731 nM | potency estimated from few doses (GAK; compound concentrations:100 nM and 1000 nM (sheet 'Lestaurtinib' of Supplementary Table 1),run:Lestaurtinib_02752_R2,Plate:MR025): 637 nM | potency estimated from few doses (GAK; compound concentrations:100 nM and 1000 nM (sheet 'Lestaurtinib' of Supplementary Table 1),run:Lestaurtinib_02752_R3,Plate:MR025): 696 nM | potency estimated from few doses (GAK; compound concentrations:100 nM and 1000 nM (sheet 'Lestaurtinib' of Supplementary Table 1),run:Lestaurtinib_02766_R1,Plate:MR027): 591 nM | potency estimated from few doses (GAK; compound concentrations:100 nM and 1000 nM (sheet 'Lestaurtinib' of Supplementary Table 1),run:Lestaurtinib_02766_R2,Plate:MR027): 36.2 nM | potency estimated from few doses (GAK; compound concentrations:100 nM and 1000 nM (sheet 'Lestaurtinib' of Supplementary Table 1),run:Lestaurtinib_02766_R3,Plate:MR027): 762 nM | potency estimated from few doses (GAK; compound concentrations:100 nM and 1000 nM (sheet 'Lestaurtinib' of Supplementary Table 1),run:Lestaurtinib_02768_R1,Plate:MR028): 728 nM | potency estimated from few doses (GAK; compound concentrations:100 nM and 1000 nM (sheet 'Lestaurtinib' of Supplementary Table 1),run:Lestaurtinib_02768_R2,Plate:MR028): 752 nM | potency estimated from few doses (GAK; compound concentrations:100 nM and 1000 nM (sheet 'Lestaurtinib' of Supplementary Table 1),run:Lestaurtinib_02795_R1,Plate:MR022): 828 nM | potency estimated from few doses (GAK; compound concentrations:100 nM and 1000 nM (sheet 'Lestaurtinib' of Supplementary Table 1),run:Lestaurtinib_02802_R1,Plate:MR029): 614 nM | potency estimated from few doses (GAK; compound concentrations:100 nM and 1000 nM (sheet 'Lestaurtinib' of Supplementary Table 1),run:Lestaurtinib_02802_R2,Plate:MR029): 635 nM | potency estimated from few doses (GAK; compound concentrations:100 nM and 1000 nM (sheet 'Lestaurtinib' of Supplementary Table 1),run:Lestaurtinib_02896_R2,Plate:MR030): 687 nM | potency estimated from few doses (GAK; compound concentrations:100 nM and 1000 nM (sheet 'Lestaurtinib' of Supplementary Table 1),run:Lestaurtinib_02896_R3,Plate:MR030): 634 nM | potency estimated from few doses (GAK; compound concentrations:100 nM and 1000 nM (sheet 'Lestaurtinib' of Supplementary Table 1),run:Lestaurtinib_03172_R1,Plate:MR031): 665 nM | potency estimated from few doses (GAK; compound concentrations:100 nM and 1000 nM (sheet 'Lestaurtinib' of Supplementary Table 1),run:Lestaurtinib_03172_R2,Plate:MR031): 786 nM | potency estimated from few doses (GAK; compound concentrations:100 nM and 1000 nM (sheet 'Lestaurtinib' of Supplementary Table 1),run:Lestaurtinib_03172_R3,Plate:MR031): 687 nM | potency estimated from few doses (GAK; compound concentrations:100 nM and 1000 nM (sheet 'Lestaurtinib' of Supplementary Table 1),run:Lestaurtinib_03252_R1,Plate:MR032): 707 nM | potency estimated from few doses (GAK; compound concentrations:100 nM and 1000 nM (sheet 'Lestaurtinib' of Supplementary Table 1),run:Lestaurtinib_03252_R2,Plate:MR032): 29.5 nM | potency estimated from few doses (GAK; compound concentrations:100 nM and 1000 nM (sheet 'Lestaurtinib' of Supplementary Table 1),run:Lestaurtinib_03260_R1,Plate:MR033): 784 nM | potency estimated from few doses (GAK; compound concentrations:100 nM and 1000 nM (sheet 'Lestaurtinib' of Supplementary Table 1),run:Lestaurtinib_03260_R2,Plate:MR033): 821 nM | potency estimated from few doses (GAK; compound concentrations:100 nM and 1000 nM (sheet 'Lestaurtinib' of Supplementary Table 1),run:Lestaurtinib_03260_R3,Plate:MR033): 793 nM | potency estimated from few doses (IKBKE; compound concentrations:100 nM and 1000 nM (sheet 'Lestaurtinib' of Supplementary Table 1),run:Lestaurtinib_02339_R1,Plate:MR001): 861 nM | potency estimated from few doses (IKBKE; compound concentrations:100 nM and 1000 nM (sheet 'Lestaurtinib' of Supplementary Table 1),run:Lestaurtinib_02339_R2,Plate:MR001): 585 nM
